Sampled rows, rich in hits. Any-hit rate of the full collection: about 9.9%.
Tau FP inhib – inhibitors of human tau fibril formation | actives 0.39% (n = 280,000) | Potency, µM (series often up to 57.7 µM), hits mostly inhibitors | AID 1468 | K18 P301L tau heparin fibrillization, Alexa594 FP, 6 h; also: nearly all actives have a fitted effect of over 55% in size
Target sequence (P10636 561-689 P618L limits assumed): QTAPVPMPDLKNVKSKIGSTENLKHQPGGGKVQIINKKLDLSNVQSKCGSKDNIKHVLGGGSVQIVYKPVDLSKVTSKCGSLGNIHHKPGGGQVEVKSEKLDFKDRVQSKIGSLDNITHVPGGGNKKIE
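Human K18 P301L fragment (15 uM unlabeled plus 0.24 uM Alexa 594-labeled) in 100 mM sodium acetate pH 7 with compound, aggregation induced by 20 uM heparin for 6 hr at 37 C. ThT (30 uM) added for 1 hr, then Alexa 594 FP read.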
JMJD2E inh – blocks human JMJD2E demethylase activity; actives 1.6% (n = 230,000); Potency, µM (titrated, usually from 57.1 µM), usual class: inhibitors; JMJD2E catalytic domain, FDH-coupled NADH fluorescence (FDH is formaldehyde dehydrogenase); AID 2147; active = well fitted inhibition curve with a large enough effect, not every such curve was filed as active; inconclusive = small, poorly fitted or top-dose-only effect, or another doubt; inactive = no such curve, though single readings can be large or run the other way; also: nearly all actives have a fitted effect of over 50% in size
Target sequence (B2RXH2 1-337 limits assumed): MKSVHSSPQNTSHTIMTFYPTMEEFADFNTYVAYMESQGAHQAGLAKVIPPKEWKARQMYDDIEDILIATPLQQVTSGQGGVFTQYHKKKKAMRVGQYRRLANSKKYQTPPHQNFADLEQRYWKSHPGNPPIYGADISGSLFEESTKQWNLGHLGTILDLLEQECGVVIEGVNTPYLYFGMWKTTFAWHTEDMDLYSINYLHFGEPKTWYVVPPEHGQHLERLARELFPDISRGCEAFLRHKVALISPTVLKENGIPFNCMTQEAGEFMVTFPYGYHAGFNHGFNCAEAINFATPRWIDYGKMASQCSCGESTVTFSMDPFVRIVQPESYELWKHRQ
Tau fluor counter – counter-screen for tau fibril formation inhibitors | tau K18 P301L Alexa594 fluorescence, heparin fibrillization | Potency, µM (highest dose often 57.7 µM) | actives 0.93% (n = 280,000) | AID 1463; also: nearly all actives have a fitted effect of over 55% in size
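Human K18 P301L tau (15 uM unlabeled plus 0.24 uM Alexa 594-labeled, final) in 100 mM sodium acetate pH 7 was mixed with compound and 20 uM heparin and incubated 6 hr at 37 C.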
ALDH1A1 inh – inhibitors of human aldehyde dehydrogenase 1A1; AID 1030; Purified ALDH1A1, NADH fluorescence, propionaldehyde substrate; actives 7.3% (n = 220,000); Potency, µM (doses to about 75.3 µM), actives largely listed as inhibitors; active = well fitted inhibition curve with a large enough effect, not every such curve was filed as active; inconclusive = small, poorly fitted or top-dose-only effect, or another doubt; inactive = no such curve, though single readings can be large or run the other way
Tau ThT inhib – blocks human tau fibril formation measured by thioflavin T. Potency, µM (series often up to 57.4 µM), hits mostly inhibitors. recombinant tau K18 P301L (four-repeat tau fragment), heparin-induced fibrillization, ThT fluorescence. P10636. actives 2.1% (n = 270,000); also: nearly all actives have a fitted effect of over 55% in size
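Heparin-induced (20 uM) aggregation of recombinant human K18 P301L tau, 15 uM unlabeled with 0.24 uM labeled, pH 7 acetate buffer, 6 hr at 37 C with compound. Fibrils quantified by 30 uM ThT fluorescence after 1 hr ambient incubation.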
HPGD inh – blocks human HPGD enzyme activity. P15428. purified HPGD, NADH fluorescence kinetic, PGE2 substrate. Potency, µM, actives largely listed as inhibitors. actives 4.3% (n = 150,000). AID 894; active = well fitted inhibition curve with a large enough effect, not every such curve was filed as active; inconclusive = small, poorly fitted or top-dose-only effect, or another doubt; inactive = no such curve, though single readings can be large or run the other way
Target sequence (P15428 whole entry, looked up): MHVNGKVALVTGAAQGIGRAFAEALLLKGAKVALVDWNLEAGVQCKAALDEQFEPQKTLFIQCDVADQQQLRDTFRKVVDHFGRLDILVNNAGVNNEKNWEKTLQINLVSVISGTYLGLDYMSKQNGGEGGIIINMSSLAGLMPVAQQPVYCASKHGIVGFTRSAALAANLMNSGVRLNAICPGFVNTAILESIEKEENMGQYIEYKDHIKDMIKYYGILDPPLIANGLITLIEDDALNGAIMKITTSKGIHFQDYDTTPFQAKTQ
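20 nM HPGD preincubated 15 min at room temperature with compound in 50 mM Tris-HCl pH 8, 0.01% Tween 20. Started with 1 mM NAD+ and 30 uM prostaglandin E2; NADH fluorescence (360/450 nm) read 5 times over 30-s intervals, last minus first.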
A number is an active result; [ ] = another dose, or the depositor's remark. Unless noted, calls follow the shape of the dose curve; as a rule, active = well fitted curve in the direction sought with a large enough effect; inconclusive = small, poorly fitted or top-dose-only effect, or another doubt; inactive = no such curve, though single readings can be large; an effect the other way counts as inactive or inconclusive.

CCN(C(=O)CN1CCN(S(=O)(=O)c2ccccc2C(F)(F)F)CC1)c1c(N)n(Cc2ccccc2)c(=O)[nH]c1=O was read as Tau FP inhib inactive, JMJD2E inh inactive, Tau fluor counter inactive, ALDH1A1 inh inactive, Tau ThT inhib inactive and HPGD inh inactive.
For CCOC(=O)CN1C(=O)C2(OCCCO2)c2ccccc21 the results were Tau FP inhib inactive, JMJD2E inh inactive, Tau fluor counter inactive, ALDH1A1 inh 8.91µM, Tau ThT inhib inactive and HPGD inh inactive.
Screening COc1ccc(S(=O)(=O)N(C(=O)c2ccco2)c2cc3sc(=O)oc3c3ccccc23)cc1 returned Tau FP inhib 20µM, JMJD2E inh 13µM, Tau fluor counter inconclusive, ALDH1A1 inh 25µM, Tau ThT inhib 13µM and HPGD inh inconclusive.
For COc1ccc(C(C)=O)c(O)c1 the results were Tau FP inhib inactive, JMJD2E inh inactive, Tau fluor counter inactive, ALDH1A1 inh inconclusive, Tau ThT inhib inactive and HPGD inh 18µM.
Cc1ccn2c(c1)nc(=S)n2C(=O)c1ccccc1 was read as Tau FP inhib inconclusive, JMJD2E inh inactive, Tau fluor counter inactive, ALDH1A1 inh inconclusive, Tau ThT inhib inconclusive and HPGD inh 25.1µM.
`COc1cc(-c2nnc(SCC(=O)c3ccc(C)cc3)o2)cc(OC)c1OC` gave Tau FP inhib inactive, JMJD2E inh inactive, Tau fluor counter inactive, ALDH1A1 inh 28µM, Tau ThT inhib inactive and HPGD inh inactive.
Screening CCOc1cc(C2C3=C(CCCC3=O)NC3=C2C(=O)CCC3)ccc1OCCO returned Tau FP inhib inactive, JMJD2E inh 31.6µM, Tau fluor counter inactive, ALDH1A1 inh inconclusive, Tau ThT inhib inactive and HPGD inh inactive.
CCCCCCC(=O)N(O)C1CC(=O)N(c2ccc(Cl)cc2)C1=O (stereo not given) was read as Tau FP inhib inactive, JMJD2E inh inconclusive, Tau fluor counter inactive and Tau ThT inhib inactive.
Screening Clc1ccc(-c2n[nH]c3c2CCC3)cc1Cl returned Tau FP inhib inactive, JMJD2E inh inactive, Tau fluor counter inconclusive, ALDH1A1 inh inconclusive, Tau ThT inhib inconclusive and HPGD inh 18µM.
CCn1c(=O)[nH]c2ccccc21 was read as Tau FP inhib inactive, JMJD2E inh inactive, Tau fluor counter inactive, ALDH1A1 inh inactive, Tau ThT inhib inactive and HPGD inh inactive.
COCC(=O)NCc1ccc2c(c1)cc(C)n2C was read as Tau FP inhib inactive, JMJD2E inh inactive, Tau fluor counter inactive, ALDH1A1 inh inactive, Tau ThT inhib inactive and HPGD inh 25.1µM.
COCCNC(=O)c1ccc(-c2nc(CS(=O)(=O)c3ccccc3)c(C)o2)cc1 was read as Tau FP inhib inactive, Tau fluor counter inactive and Tau ThT inhib inactive.
COc1cc2nc(C3CCC3)nc(N3CCN(c4ccccn4)CC3)c2cc1OC was read as Tau FP inhib inactive, JMJD2E inh inconclusive, Tau fluor counter inactive, ALDH1A1 inh 8.91µM, Tau ThT inhib inactive and HPGD inh inactive.
`O=C(NCC1CCCO1)C(c1ccncc1)N(Cc1ccc(F)cc1)C(=O)CN1C(=O)c2ccccc2S1(=O)=O` (stereo not given) gave Tau FP inhib inactive, JMJD2E inh inactive, Tau fluor counter inactive, ALDH1A1 inh 13µM, Tau ThT inhib inactive and HPGD inh inactive.
Screening CC(=O)c1ccc(Oc2ncnc3sccc23)c(CN2CCOCC2)c1 returned Tau FP inhib inactive, JMJD2E inh inactive, Tau fluor counter inactive, ALDH1A1 inh inconclusive, Tau ThT inhib inactive and HPGD inh 25.1µM.
CCOC(=O)c1ccc(NC(=S)N2CCSC2c2ccc(Cl)cc2)cc1 (stereo not given) was read as Tau FP inhib inconclusive, JMJD2E inh inactive, Tau fluor counter inconclusive, ALDH1A1 inh inactive, Tau ThT inhib inactive and HPGD inh inactive.
O=C(NCc1ccccn1)[C@H]1C[C@@H]1[C@H](NP(=O)(c1ccccc1)c1ccccc1)c1ccccc1 was read as Tau FP inhib inactive, JMJD2E inh inactive, Tau fluor counter inactive, ALDH1A1 inh inactive, Tau ThT inhib inactive and HPGD inh inactive.
CCN(c1ccccc1)c1nc(=O)c2cccnc2s1 was read as Tau FP inhib inactive, JMJD2E inh inactive, Tau fluor counter inactive, ALDH1A1 inh 20µM and Tau ThT inhib inactive.
For O=C(/C=C/c1cn(CC(O)CN2CCCCCC2)c2ccccc12)c1ccc(Br)cc1 (stereo not given) the results were Tau FP inhib inactive, Tau fluor counter inconclusive and Tau ThT inhib 22.4µM.
`CCOc1ccc(C(=O)Nc2ccc3nc(N(CC)CC)cc(C)c3c2)cc1` gave Tau FP inhib inactive, Tau fluor counter 15.8µM[quencher] and Tau ThT inhib inconclusive.
`Cc1noc(NC(=O)c2ccccc2Cl)c1C#N` gave Tau FP inhib inactive, JMJD2E inh inactive, Tau fluor counter inactive, ALDH1A1 inh inactive, Tau ThT inhib inactive and HPGD inh inactive.
For CO[C@@H]1COC(=O)CCC[C@@H](C)[C@H](OC)COC(=O)[C@H](Cc2ccccc2)NC(=O)C/C=C\[C@H]1C the results were Tau FP inhib inactive[11.6 µM], Tau fluor counter inactive[11.6 µM], ALDH1A1 inh 0.016µM and Tau ThT inhib inactive[11.5 µM].
`COc1ccc(NC(=S)Nc2ccc(OC)cc2OC)c(OC)c1` gave Tau FP inhib inactive, JMJD2E inh inactive, Tau fluor counter inactive, ALDH1A1 inh 20µM, Tau ThT inhib inactive and HPGD inh 25.1µM.
Screening Cc1nc(COC(=O)c2cc(O)c3ccccc3c2O)cs1 returned Tau FP inhib inconclusive, JMJD2E inh inconclusive, Tau fluor counter inconclusive, ALDH1A1 inh inconclusive and Tau ThT inhib 25µM.
COc1ccccc1OCC(=O)NCc1ccco1 was read as Tau FP inhib inactive, JMJD2E inh inactive, Tau fluor counter inactive, ALDH1A1 inh inactive, Tau ThT inhib inactive and HPGD inh inconclusive.
`O=C(NC(=S)Nc1ccc2c(c1)OCCO2)c1cccc(Br)c1` gave Tau FP inhib inconclusive, JMJD2E inh inactive, Tau fluor counter inconclusive, ALDH1A1 inh 14µM, Tau ThT inhib inactive and HPGD inh inactive.
Screening COc1ccc(NC(=O)c2nc(SCc3ccccc3F)ncc2Cl)cc1 returned Tau FP inhib inconclusive, Tau fluor counter inactive and Tau ThT inhib inactive.
Cc1ccccc1C(=O)NC1(C(F)(F)F)N=C(c2ccccc2)N(C2CCCCC2)C1=O (stereo not given) was read as Tau FP inhib inactive, Tau fluor counter inactive and Tau ThT inhib inactive.
`Cc1ccc(-n2c(Cc3ccccc3)n[nH]c2=S)c(C)c1` gave Tau FP inhib inactive, JMJD2E inh inactive, Tau fluor counter inactive, ALDH1A1 inh inactive and Tau ThT inhib inactive.
For C#CCCCO/N=C1/C[C@@H](O)[C@@H](O)[C@@H]2[C@@H]3C(=O)N(CCC(=O)OCC)C(=O)[C@H]3CC[C@H]12 the results were Tau FP inhib inconclusive, Tau fluor counter inactive[11.6 µM], ALDH1A1 inh inactive[13.5 µM] and Tau ThT inhib inactive[11.5 µM].
`NC(=O)C1CCN(c2ccc([N+](=O)[O-])cc2Cl)CC1` gave Tau FP inhib inactive, JMJD2E inh inactive, Tau fluor counter inactive, ALDH1A1 inh 20µM and Tau ThT inhib inactive.
CCc1ccc(NC(=O)CSc2nc(-c3ccccc3)no2)cc1 was read as Tau FP inhib inconclusive, Tau fluor counter inactive and Tau ThT inhib inactive.
For CCCCC[n+]1ccn(C2=C([O-])c3ccccc3C(=O)/C2=N\S(=O)(=O)c2ccccc2)c1 the results were Tau FP inhib inactive, JMJD2E inh inactive, Tau fluor counter inactive, ALDH1A1 inh 5µM, Tau ThT inhib inconclusive and HPGD inh inactive.
